Results published in PubChem BioAssay (NCATS).
Records with an inconclusive call do not appear. Entries that show only a call come without a potency. The source made the active and inactive calls. Unless noted, calls come from the whole dose curve; as a rule, active = well fitted curve in the direction sought with a large enough effect; inconclusive = small, poorly fitted or top-dose-only effect, or another doubt; inactive = no such curve, though single readings can be large; an effect the other way counts as inactive or inconclusive.

Legend:
[1] = Primary qHTS for small molecule stabilizers of the endoplasmic reticulum resident proteome: Secreted ER Calcium Modulated Protein (SERCaMP) assay (AID 1508630)
Summary of the method: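 GLuc-SERCaMP-expressing SH-SY5Y cells, pretreated 16 h with compound, are challenged with thapsigargin to empty ER calcium stores; after 4 h, coelenterazine is added directly to the medium and luminescence is imaged.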

[2] = target: Papain (Carica papaya) (UniProt P00784); assay: Primary qHTS assay for inhibitors of the protease papain (AID 1645873);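 note: papain turnover of Z-FR-AMC read as the AMC fluorescence gain over 10 min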; note: potency is the fitted concentration of half-maximal effect
Papain (Carica papaya), sequence (P00784 whole entry, looked up): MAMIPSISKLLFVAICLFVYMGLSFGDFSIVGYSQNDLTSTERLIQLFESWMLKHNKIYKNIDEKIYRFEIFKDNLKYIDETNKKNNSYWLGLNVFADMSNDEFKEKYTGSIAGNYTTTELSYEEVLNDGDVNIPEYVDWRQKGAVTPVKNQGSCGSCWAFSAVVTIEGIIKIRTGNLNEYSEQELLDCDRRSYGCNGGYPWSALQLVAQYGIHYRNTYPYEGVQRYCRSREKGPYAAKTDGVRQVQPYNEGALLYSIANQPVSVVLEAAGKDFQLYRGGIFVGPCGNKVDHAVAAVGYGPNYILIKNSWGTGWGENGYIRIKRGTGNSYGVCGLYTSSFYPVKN

[3] = target: Catechol O-methyltransferase (Homo sapiens) (UniProt P21964); assay: Confirmatory Screen for Target Class Profiling of Small Molecule Inhibitors of Methyltransferases (AID 1745852; calls by dose curve; note: potency is the fitted concentration of half-maximal effect); settings: MTase-Glo luminescence, SAH detection, recombinant enzyme; measured here: COMT max response; stronger effect = lower value
Catechol O-methyltransferase (Homo sapiens), sequence (P21964 whole entry, looked up): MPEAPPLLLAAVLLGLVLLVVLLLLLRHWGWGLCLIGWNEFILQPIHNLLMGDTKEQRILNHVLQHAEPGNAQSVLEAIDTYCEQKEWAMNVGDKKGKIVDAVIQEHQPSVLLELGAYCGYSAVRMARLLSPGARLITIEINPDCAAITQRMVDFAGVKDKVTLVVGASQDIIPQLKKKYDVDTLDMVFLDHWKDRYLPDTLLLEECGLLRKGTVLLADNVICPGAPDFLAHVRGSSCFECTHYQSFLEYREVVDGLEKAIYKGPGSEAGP

[4] = target: Guanidinoacetate N-methyltransferase (Homo sapiens) (UniProt Q14353); assay: as above; settings: MTase-Glo luminescence, SAH detection, recombinant enzyme; activity change, negative = inhibition: at 57.3 µM (top of the series)
[5] = target: Nicotinamide N-methyltransferase (Homo sapiens) (UniProt P40261); assay: as above; settings: MTase-Glo luminescence, SAH detection, recombinant enzyme; measured here: NNMT max response; stronger effect = lower value
Nicotinamide N-methyltransferase (Homo sapiens), sequence (P40261 whole entry, looked up): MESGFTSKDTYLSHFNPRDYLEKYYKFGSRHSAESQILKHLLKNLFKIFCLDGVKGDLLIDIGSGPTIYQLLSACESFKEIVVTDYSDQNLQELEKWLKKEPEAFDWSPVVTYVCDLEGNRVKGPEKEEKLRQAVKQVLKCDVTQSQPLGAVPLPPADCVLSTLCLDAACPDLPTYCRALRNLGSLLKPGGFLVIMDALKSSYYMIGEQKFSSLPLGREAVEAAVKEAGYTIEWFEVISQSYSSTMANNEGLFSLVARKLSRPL

[6] = target: Phenylethanolamine N-methyltransferase (Homo sapiens) (UniProt P11086); assay: as above; settings: MTase-Glo luminescence, SAH detection, recombinant enzyme; measured here: PNMT max response; stronger effect = lower value
Phenylethanolamine N-methyltransferase (Homo sapiens), sequence (P11086 whole entry, looked up, the tested form may be a part): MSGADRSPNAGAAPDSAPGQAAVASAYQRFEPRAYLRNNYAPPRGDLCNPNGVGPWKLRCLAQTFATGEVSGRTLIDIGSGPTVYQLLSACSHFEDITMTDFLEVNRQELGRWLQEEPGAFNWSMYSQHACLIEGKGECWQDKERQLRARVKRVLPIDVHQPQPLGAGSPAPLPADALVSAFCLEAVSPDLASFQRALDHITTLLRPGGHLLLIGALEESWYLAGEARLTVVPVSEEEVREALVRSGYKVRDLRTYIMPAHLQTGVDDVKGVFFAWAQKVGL

[7] = Primary qHTS for inhibitors of nuclear receptor binding SET domain protein 2 (NSD2) in an RCH-ACV wild type WT cells (2C) (AID 1645877); note: nearly all actives have a fitted effect of over 70% in size
[8] = target: Rap guanine nucleotide exchange factor 3 (Homo sapiens) (UniProt O95398); assay: Confirmatory qHTS for agonist of cAMP-regulated guanine nucleotide exchange factor 3 (EPAC1) (AID 1645881);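 note: EPAC1 catalysed release of BODIPY-GDP from Rap1B seen as fluorescence loss; nearly all actives have a fitted effect of over 75% in size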
Rap guanine nucleotide exchange factor 3 (Homo sapiens), sequence (O95398 whole entry, looked up): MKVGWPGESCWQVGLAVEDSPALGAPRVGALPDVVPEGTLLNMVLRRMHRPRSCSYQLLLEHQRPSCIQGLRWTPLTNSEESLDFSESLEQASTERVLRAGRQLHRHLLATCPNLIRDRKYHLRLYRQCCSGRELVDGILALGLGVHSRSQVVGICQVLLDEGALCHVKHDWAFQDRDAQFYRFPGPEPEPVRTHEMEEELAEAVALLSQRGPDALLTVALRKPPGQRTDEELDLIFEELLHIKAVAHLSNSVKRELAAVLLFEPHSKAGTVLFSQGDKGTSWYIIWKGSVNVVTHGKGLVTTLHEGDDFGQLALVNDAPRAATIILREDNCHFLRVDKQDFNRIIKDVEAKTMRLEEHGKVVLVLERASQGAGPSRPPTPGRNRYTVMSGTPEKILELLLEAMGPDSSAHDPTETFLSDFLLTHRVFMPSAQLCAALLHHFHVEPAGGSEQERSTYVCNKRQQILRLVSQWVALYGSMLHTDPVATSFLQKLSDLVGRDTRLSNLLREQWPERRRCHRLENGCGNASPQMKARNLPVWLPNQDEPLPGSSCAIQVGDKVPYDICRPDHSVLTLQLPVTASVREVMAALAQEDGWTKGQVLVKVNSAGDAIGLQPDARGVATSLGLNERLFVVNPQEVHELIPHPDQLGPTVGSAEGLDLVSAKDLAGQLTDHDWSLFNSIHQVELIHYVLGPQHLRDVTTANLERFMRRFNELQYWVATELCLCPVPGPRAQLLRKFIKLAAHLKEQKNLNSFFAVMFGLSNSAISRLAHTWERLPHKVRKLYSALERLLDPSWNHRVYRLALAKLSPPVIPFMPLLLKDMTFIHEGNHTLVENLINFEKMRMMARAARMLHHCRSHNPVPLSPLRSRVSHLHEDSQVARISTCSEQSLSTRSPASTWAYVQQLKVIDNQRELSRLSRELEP

[9] = target: Rap guanine nucleotide exchange factor 4 (Homo sapiens) (UniProt Q8WZA2); assay: Confirmatory qHTS for agonist of cAMP-regulated guanine nucleotide exchange factor 4 (EPAC2) (AID 1645884);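 note: nucleotide exchange releases bodipy-GDP from Rap1 and this lowers its fluorescence; nearly all actives have a fitted effect of over 65% in size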
Rap guanine nucleotide exchange factor 4 (Homo sapiens), sequence (Q8WZA2 whole entry, looked up): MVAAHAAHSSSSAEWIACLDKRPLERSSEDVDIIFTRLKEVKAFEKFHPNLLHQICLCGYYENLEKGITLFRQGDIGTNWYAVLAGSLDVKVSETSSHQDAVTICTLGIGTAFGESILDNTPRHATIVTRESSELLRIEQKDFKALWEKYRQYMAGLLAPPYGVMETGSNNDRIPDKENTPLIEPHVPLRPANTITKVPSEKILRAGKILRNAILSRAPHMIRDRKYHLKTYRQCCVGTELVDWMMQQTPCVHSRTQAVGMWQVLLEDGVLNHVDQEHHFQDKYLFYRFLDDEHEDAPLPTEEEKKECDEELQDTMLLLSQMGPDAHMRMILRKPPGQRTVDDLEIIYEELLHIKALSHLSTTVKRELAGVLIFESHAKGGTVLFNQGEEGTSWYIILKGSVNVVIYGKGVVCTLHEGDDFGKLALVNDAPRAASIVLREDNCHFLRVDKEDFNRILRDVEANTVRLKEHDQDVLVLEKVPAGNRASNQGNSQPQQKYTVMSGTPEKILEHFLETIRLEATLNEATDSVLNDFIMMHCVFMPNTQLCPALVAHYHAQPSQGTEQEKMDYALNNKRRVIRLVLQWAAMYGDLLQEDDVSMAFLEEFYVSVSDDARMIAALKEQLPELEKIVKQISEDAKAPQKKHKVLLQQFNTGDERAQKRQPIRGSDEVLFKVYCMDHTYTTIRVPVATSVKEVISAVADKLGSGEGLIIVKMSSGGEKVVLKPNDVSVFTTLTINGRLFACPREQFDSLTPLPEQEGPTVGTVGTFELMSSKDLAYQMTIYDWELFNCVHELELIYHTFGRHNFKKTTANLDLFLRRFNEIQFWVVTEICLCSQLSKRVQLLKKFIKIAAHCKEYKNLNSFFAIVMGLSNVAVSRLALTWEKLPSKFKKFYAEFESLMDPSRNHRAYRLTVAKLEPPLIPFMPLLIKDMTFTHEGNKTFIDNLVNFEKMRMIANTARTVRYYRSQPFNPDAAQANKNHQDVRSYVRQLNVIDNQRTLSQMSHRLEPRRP

[10] = target: Rap guanine nucleotide exchange factor 4 (Homo sapiens) (UniProt Q8WZA2); assay: Confirmatory qHTS for antagonist of cAMP-regulated guanine nucleotide exchange factor 4 (EPAC2) (AID 1645885); note: potency is the fitted concentration of half-maximal effect; nearly all actives have a fitted effect of over 25% in size
[11] = target: Rap guanine nucleotide exchange factor 3 (Homo sapiens) (UniProt O95398); assay: Counterscreen qHTS for antagonist of cAMP-regulated guanine nucleotide exchange factor 3 (EPAC1) (AID 1645888);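 note: fluorescence loss as bound BODIPY-GDP is released from Rap1B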
Summary of the method: (§1)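 Rap1B–BODIPY-GDP (250 nM) with 50 uM GDP; compounds pin-transferred to 9.74 nM–152 uM final (activator) or from 7.32 nM upwards (inhibitor). Fluorescence Ex/Em 480/540 nm read at 5 and 30 min, then after adding cAMP or buffer, at room temperature.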

[12] = target: Rap guanine nucleotide exchange factor 3 (Homo sapiens) (UniProt O95398); assay: Counterscreen qHTS for agonist of cAMP-regulated guanine nucleotide exchange factor 3 (EPAC1) (AID 1645889); note: nearly all actives have a fitted effect of over 40% in size
Summary of the method: as §1

For Cc1nc(N=Nc2cc(S(=O)(=O)O)c3cc([N+](=O)[O-])cc(S(=O)(=O)O)c3c2)c(COP(=O)(O)O)c(C=O)c1O, the Potency [1] was “inactive”.
For C=CCn1c(=O)c2c(nc(-c3ccc(S(=O)(=O)O)cc3)n2C)n(C)c1=O, the Potency [1] was “inactive” and the Potency [2] was 25.1 µM (active).
In the case of CCCCCCN(CCCCCC)C(=O)Cc1c(-c2ccc(F)cc2)[nH]c2ccccc12, the Potency [1] is reported as “inactive”.
For Nc1ccc(-c2nc3ccc(-c4nc5ccc(N)cc5[nH]4)cc3[nH]2)cc1, the Potency [1] was “inactive”.
For N#CC(=C(\N)Sc1ccccc1N)/C(C#N)=C(/N)Sc1ccccc1N, the Potency [1] was “inactive”.
For CCCc1c(-c2ccc(O)cc2)nn(-c2ccc(O)cc2)c1-c1ccc(O)cc1, the Potency [1] was “inactive”, the Potency [2] was “inactive” and the activity [3] was -7.84%. The Potency [4] was 43.2 µM (active), the activity [5] was -57.1% and the activity [6] was -22%.
With CN1CCN(c2nc3cc(C(F)(F)F)ccc3n3cccc23)CC1 the Potency [2] was “inactive”.
With O=C(O)c1cc(=O)cc(C(=O)O)[nH]1 the Potency [2] was “inactive”.
With N[C@@H](CCC(=O)N[C@H](CSN=O)C(=O)NCC(=O)O)C(=O)O the Potency [1] was “inactive” and the Potency [2] was “inactive”.
For CCCn1c(=O)c2[nH]c(C3CCCC3)nc2n(CCC)c1=O, the Potency [1] was “inactive” and the Potency [2] was “inactive”.
In the case of CCCc1c(OCCCOc2ccc(OCC(=O)O)cc2)ccc(C(C)=O)c1O, the Potency [7] is reported as “inactive”, the Potency [8] is reported as “inactive” and the Potency [9] is reported as “inactive”. For the same compound, the Potency [10] was 15.6 µM (active), the outcome [11] was “inactive” and the outcome [12] was “inactive”. For the same compound, the activity [3] was 14.3%, the activity change, negative = inhibition [4] was 1.18% and the activity [5] was -16.7%. The activity [6] was 0.821%.
Work on NS(=O)(=O)c1cccc2c1c([N+](=O)[O-])cc1nc(O)c(O)nc12 yielded an activity [3] of -92.9%, an activity change, negative = inhibition [4] of 0.0632% and an activity [5] of -6.69%. The activity [6] was 1.61%.
With COC(=O)C(C)(N)Cc1ccc(O)cc1 (stereo not drawn) the Potency [2] was “inactive”.
In the case of N#C/C(=C\c1ccc(O)c(O)c1)C(=O)NCCc1ccccc1, the Potency [2] is reported as “inactive”, the activity [3] is reported as 85.9% and the Potency [4] is reported as 0.432 µM (active). For the same compound, the activity [5] was -37.9% and the activity [6] was 0.462%.
In the case of CCCCCCCCCCCCCCSCC(=O)O, the Potency [1] is reported as “inactive” and the Potency [2] is reported as “inactive”.
With Oc1ccc(/C=C/c2ccc(/C=C/c3ccc(O)cc3)c(Br)c2)cc1 the Potency [2] was “inactive”.
In the case of C=C1C(=O)O[C@@H]2[C@H]3O[C@]3(C)CCC=C(C)CC[C@@H]12, the Potency [1] is reported as “inactive” and the Potency [2] is reported as “inactive”.
